According to the supplement of paper PMC6555819:

Key:
Assay in all cases: PBM binding z-score (relative to random genomic background probes); higher = stronger binding; sequences stand for … in GC…GCGATTGACAGCGTAGAATGAAGG
[1] = test system: FXR:RXRa (NR concentration 270 nM, RXRa partner concentration 90 nM)
In short: (§1)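 Probes were double-stranded and carried 34-nt variable regions with direct-repeat seeds, single-nucleotide variants, half-site ablations and random human genomic background sequences, printed on custom Agilent 4×180K protein-binding microarrays. Arrays were incubated 1 h with ligand-free nuclear receptor dimers in PBS pH 7.4, 2% milk, 0.02% Triton X-100, 1 mM DTT, 0.2 mg/mL BSA and 0.4 mg/ml salmon testes DNA. Antibodies against each partner (one per run) detected binding, and scanned fluorescence was regression-normalized. Binding z-scores use the random background probes as reference.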

[2] = test system: LXRa:RXRa (NR concentration 270 nM, RXRa partner concentration 90 nM)
In short: as §1

[3] = test system: LXRa homodimer (NR concentration 270 nM)
In short: as §1

[4] = test system: LXRb:RXRa (NR concentration 270 nM, RXRa partner concentration 90 nM)
In short: as §1

[5] = test system: LXRb homodimer (NR concentration 270 nM)
In short: as §1

[6] = test system: PPARa:RXRa (NR concentration 270 nM, RXRa partner concentration 90 nM)
In short: as §1

[7] = test system: PPARg:RXRa (NR concentration 180 nM, RXRa partner concentration 90 nM)
In short: as §1

[8] = test system: PPARg:RXRa 270nM:90nM, anti-RXR (NR concentration 270 nM, RXRa partner concentration 90 nM)
In short: as §1

[9] = test system: PPARg:RXRa 30nM:10nM, anti-RXR (NR concentration 30 nM, RXRa partner concentration 10 nM)
In short: as §1

[10] = test system: PPARg:RXRa 90nM:30nM, anti-RXR (NR concentration 90 nM, RXRa partner concentration 30 nM)
In short: as §1

[11] = test system: PPARg:RXRa DBDmut IVT, anti-RXR (DBD mutation: RXRa K156A/R161A, NR concentration 270 nM, RXRa partner concentration 90 nM)
In short: as §1

[12] = test system: PPARg:RXRa IVT, anti-PPARg (NR concentration 270 nM, RXRa partner concentration 90 nM)
In short: as §1

[13] = test system: PPARg DBDmut:RXRa IVT, anti-PPARg (DBD mutation: PPARg1 K132A/R137A, NR concentration 270 nM, RXRa partner concentration 90 nM)
In short: as §1

[14] = test system: PPARg DBDmut IVT, anti-PPARg (DBD mutation: PPARg1 K132A/R137A, NR concentration 270 nM)
In short: as §1

[15] = test system: PPARg homodimer (NR concentration 180 nM)
In short: as §1

[16] = test system: PXR:RXRa (NR concentration 270 nM, RXRa partner concentration 90 nM)
In short: as §1

[17] = test system: PXR homodimer (NR concentration 270 nM)
In short: as §1

[18] = test system: RARa:RXR (NR concentration 270 nM, RXRa partner concentration 90 nM)
In short: as §1

[19] = test system: RARa homodimer (NR concentration 270 nM)
In short: as §1

[20] = test system: RARb:RXRa (NR concentration 270 nM, RXRa partner concentration 90 nM)
In short: as §1

Row | Sequence | PBM binding z-score [1] | PBM binding z-score [2] | PBM binding z-score [3] | PBM binding z-score [4] | PBM binding z-score [5] | PBM binding z-score [6] | PBM binding z-score [7] | PBM binding z-score [8] | PBM binding z-score [9] | PBM binding z-score [10] | PBM binding z-score [11] | PBM binding z-score [12] | PBM binding z-score [13] | PBM binding z-score [14] | PBM binding z-score [15] | PBM binding z-score [16] | PBM binding z-score [17] | PBM binding z-score [18] | PBM binding z-score [19] | PBM binding z-score [20]
1 | TCATATAGGTAAATGCTAGGTGAAAGTCCGATCT | 1.23 | 1.02 | 0.256 | 0.834 | -0.0467 | 1.43 | 1.09 | 2.44 | 3.65 | 3.19 | 3.92 | 2.74 | 1.21 | 1.03 | 0.763 | 0.713 | 0.387 | 1.07 | 1.52 | 0.642
2 | ATCGAAAGGCCGACGAGGTGAGTATACACCGTTT | 0.135 | -0.127 | -0.565 | -0.439 | -0.414 | -0.0782 | 0.686 | -0.414 | -0.0742 | -0.119 | -0.57 | 0.479 | 0.035 | 0.014 | -0.108 | -0.0744 | -0.0811 | 0.0866 | -0.372 | 1.33
3 | GCGACTGGGGGAAAGCAGGTTACCATAAGGTTGG | 0.271 | 0.375 | -0.178 | 1.5 | 2.74 | 1.75 | 0.956 | 1.47 | 0.539 | 1.33 | 2.14 | 3.37 | 1.81 | 2.84 | 0.279 | 0.944 | 0.0746 | 1.14 | -0.282 | 0.616
4 | TCTTGTATATCAACAGGAGGTTAAGAAAGATCGA | 0.413 | 1.42 | 0.536 | 1.16 | 0.307 | 1.29 | 0.477 | 1.5 | 3.07 | 2.27 | 1.71 | 0.652 | 1.56 | 1.04 | 0.679 | 1.2 | 0.265 | 1.32 | 0.86 | 0.806
5 | CCAGACAGGTGAAAGGTAACCCAGTCTGGTACGC | 0.66 | 0.713 | -0.512 | 0.445 | -0.0532 | 3.4 | 5.86 | 5.65 | 3.97 | 5.97 | 1.94 | 3.53 | -0.215 | -0.209 | 0.618 | 0.694 | -0.254 | 1.53 | 0.316 | 1.27
6 | ATACCAAGGTGAACGTGAGGTCGTTGATACTAAC | 3.12 | 3.08 | 1.29 | 2.47 | -0.133 | 2.87 | 2.13 | 1.87 | 0.56 | 1.48 | 2.44 | 3.17 | 1.14 | 0.95 | 1.83 | 4.23 | 1.48 | 3.21 | 0.99 | 2.43
7 | TCTAGTTTGTCAAAGGTCACACACTCGAAATGCG | 6 | 5.79 | 5.08 | 5.68 | 2 | 6.11 | 8.39 | 8.19 | 7.6 | 8.39 | 2.53 | 4.9 | 1.7 | 3.34 | 4.88 | 5.82 | 1.78 | 6.66 | 2.78 | 4.98
8 | AGAACGAGGGCGATGAGTTGATAGCACGGGTGGC | -0.358 | -0.46 | -0.764 | -0.815 | -0.754 | -0.167 | 0.665 | -0.212 | -0.297 | -0.297 | 0.888 | 0.217 | -0.427 | -0.338 | -0.143 | 0.367 | 1.89 | -0.627 | -0.34 | 0.39
9 | ATCGAAAGGTCGACGAGATGAGTATACACCGTTT | 3.66 | 2.9 | 0.0102 | 2.41 | 0.483 | 4.04 | 2.7 | 2.66 | 1.14 | 1.85 | 0.534 | 1.36 | 1.43 | 1.08 | 1.2 | 2.24 | 0.2 | 2.77 | 0.514 | 3.79
10 | ATATGTAGGTTACATCCGGGTCATTCATGCTATG | 2.21 | 4.15 | 1.59 | 3.05 | 0.928 | 4.55 | 6.16 | 5.07 | 2.55 | 4.45 | 7.49 | 7.53 | 5.06 | 3.54 | 3.61 | 3.79 | 1.66 | 3.83 | 1.2 | 2.23
11 | GCTTGTTGGTCAGTAAAAGGTCACACACCGGTCG | 3.14 | 4.29 | 4.58 | 4.04 | 1.25 | 4.42 | 3.2 | 4.25 | 2.37 | 4.03 | 1.37 | 3.04 | 0.573 | 0.581 | 3.31 | 4.71 | 1.12 | 5.45 | 1.86 | 4.32
12 | CGTCCAAGGTTAGCAGGTCAGTGAAAGCGACGTG | 1.34 | 1.26 | -0.0811 | 0.92 | -0.45 | 2.44 | 1.18 | 2.08 | -0.171 | 1.04 | 2 | 2.5 | -0.8 | -0.782 | 1.06 | 1.18 | -0.346 | 2.01 | -0.223 | 3.08
13 | CAAACTAGGTCACCGGAAGGTCAAACTCCGCATG | 6.33 | 6.34 | 6.11 | 5.67 | 1.82 | 6.19 | 9.8 | 7.8 | 6.23 | 7.86 | 8.32 | 8.83 | 5.1 | 4.65 | 8.25 | 6.17 | 2.46 | 7.35 | 2.71 | 5.14
14 | GTAACGAGGGCATTCGAGTTGATAGCATGGCGAT | 1.83 | 1.91 | -0.134 | 0.286 | -0.321 | 1.72 | 1.12 | 0.912 | 0.115 | 0.712 | 3.16 | 2.66 | 0.308 | -0.0825 | -0.229 | 3.76 | 2.23 | 0.683 | -0.277 | 1.89
15 | TCTTGTAGATCTAAGGTTAAGAAAGCCGAAGCCT | 0.97 | 0.808 | 0.287 | 1.16 | -0.127 | 1.98 | 1.85 | 3.71 | 3.41 | 4.08 | 1.71 | 0.863 | 0.224 | -0.213 | 0.385 | 0.921 | -0.35 | 1.55 | -0.0766 | 0.9
16 | TCGAGTAGGTTAGGGGCATTCTGAATGGCGTCGA | 0.16 | 0.0463 | -0.301 | 0.694 | -0.421 | 1.08 | 0.543 | 2.02 | 1.09 | 1.41 | 2.23 | 1.58 | -0.74 | -0.137 | 0.496 | 0.244 | 0.106 | 0.337 | -0.415 | 0.807
17 | ATCTCTAGGTAACCAAGTTCAGTGAATGCCGAAC | 0.707 | 1.04 | 0.708 | 0.638 | 0.763 | 1.33 | 0.617 | 0.913 | 0.376 | 0.682 | 3.64 | 3.09 | 0.611 | 1.02 | 1 | 1.86 | 1.98 | 0.882 | 0.575 | 1.36
18 | CGTCAAAGTTCAAGGTATCGTAACAGAAAGCAGC | 5.48 | 5.39 | 2.28 | 3.16 | 1.03 | 4.38 | 3.83 | 4.59 | 1.75 | 3.38 | 0.378 | 1.35 | -0.37 | 0.459 | 2.03 | 3.81 | 1.91 | 3.09 | 1.17 | 4.93
19 | CGAACGAGGGCATGCGTTGATAGCAAATGCCGAT | 0.569 | 0.207 | -0.45 | 0.0933 | -0.834 | 1.12 | 0.923 | 0.579 | -0.693 | 0.0948 | 2.51 | 1.72 | -0.297 | -0.501 | 0.165 | 0.344 | -0.453 | 0.5 | -0.165 | 1.95
